Assay results as given in PMC11006913.

Key:
Assay in all cases: PBM; 200 nM protein, PBS
Conditions in all cases: dsDNA, one strand shown
HOXB9 [1] = biological target: HOXB9 (Homo sapiens, UniProt P17482 171-250, T197M)
HOXB9 [2] = biological target: HOXB9 (Homo sapiens, UniProt P17482 171-250)
HOXB9 [3] = biological target: HOXB9 (Homo sapiens, UniProt P17482 171-250, R186Q)
NKX3-2 [4] = biological target: NKX3-2 (Homo sapiens, UniProt P78367 192-278, P234S)
NKX3-2 [5] = biological target: NKX3-2 (Homo sapiens, UniProt P78367 192-278)
ALX3 = ALX3 (Homo sapiens, UniProt O95076 139-225, N203Q)
Chain of ALX3 (O95076 139-225 N203Q): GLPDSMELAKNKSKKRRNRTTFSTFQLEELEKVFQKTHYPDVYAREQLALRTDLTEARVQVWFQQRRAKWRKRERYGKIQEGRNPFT

Chain of HOXB9 (Homo sapiens, UniProt P17482 171-250, R186Q) (P17482 171-250 R186Q): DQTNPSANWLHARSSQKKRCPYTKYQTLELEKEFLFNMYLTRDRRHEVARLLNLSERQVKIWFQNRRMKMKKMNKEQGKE
Chain of HOXB9 (Homo sapiens, UniProt P17482 171-250, T197M) (P17482 171-250 T197M): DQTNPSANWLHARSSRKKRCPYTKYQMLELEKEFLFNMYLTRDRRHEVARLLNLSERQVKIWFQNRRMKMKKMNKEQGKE
Chain of HOXB9 (Homo sapiens, UniProt P17482 171-250) (P17482 171-250): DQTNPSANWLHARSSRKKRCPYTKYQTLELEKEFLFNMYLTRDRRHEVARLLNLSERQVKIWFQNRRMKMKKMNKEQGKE
Chain of NKX3-2 (Homo sapiens, UniProt P78367 192-278, P234S) (P78367 192-278 P234S): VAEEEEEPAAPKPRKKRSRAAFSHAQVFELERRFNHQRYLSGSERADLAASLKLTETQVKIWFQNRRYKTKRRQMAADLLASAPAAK
Chain of NKX3-2 (Homo sapiens, UniProt P78367 192-278) (P78367 192-278): as the sequence (P78367 192-278 P234S) above, with S43P counted along it

Sequence | binding signal (HOXB9 [1]) | binding signal (HOXB9 [2]) | binding signal (HOXB9 [3]) | binding signal (NKX3-2 [4]) | binding signal (NKX3-2 [5]) | binding signal (ALX3)
GCCTCCGC | 8.43 upbm affinity estimate (log intensity, higher = more binding, comparable within an allelic series) | 8.05 upbm affinity estimate (log intensity, higher = more binding, comparable within an allelic series) | 8.16 upbm affinity estimate (log intensity, higher = more binding, comparable within an allelic series) |  |  | 
ACCGGCCA | 8.45 upbm affinity estimate (log intensity, higher = more binding, comparable within an allelic series) | 8.55 upbm affinity estimate (log intensity, higher = more binding, comparable within an allelic series) | 8.63 upbm affinity estimate (log intensity, higher = more binding, comparable within an allelic series) |  |  | 
CCGATCGG | 8.51 upbm affinity estimate (log intensity, higher = more binding, comparable within an allelic series) | 8.53 upbm affinity estimate (log intensity, higher = more binding, comparable within an allelic series) | 8.57 upbm affinity estimate (log intensity, higher = more binding, comparable within an allelic series) |  |  | 
GCCACTCC | 8.73 upbm affinity estimate (log intensity, higher = more binding, comparable within an allelic series) | 8.79 upbm affinity estimate (log intensity, higher = more binding, comparable within an allelic series) | 8.8 upbm affinity estimate (log intensity, higher = more binding, comparable within an allelic series) |  |  | 
CAGATCGG | 8.72 upbm affinity estimate (log intensity, higher = more binding, comparable within an allelic series) | 8.44 upbm affinity estimate (log intensity, higher = more binding, comparable within an allelic series) | 8.55 upbm affinity estimate (log intensity, higher = more binding, comparable within an allelic series) |  |  | 
AGACGCGG | 8.63 upbm affinity estimate (log intensity, higher = more binding, comparable within an allelic series) | 8.58 upbm affinity estimate (log intensity, higher = more binding, comparable within an allelic series) | 8.55 upbm affinity estimate (log intensity, higher = more binding, comparable within an allelic series) |  |  | 
CCACGTCG | 8.7 upbm affinity estimate (log intensity, higher = more binding, comparable within an allelic series) | 8.53 upbm affinity estimate (log intensity, higher = more binding, comparable within an allelic series) | 8.57 upbm affinity estimate (log intensity, higher = more binding, comparable within an allelic series) |  |  | 
AGCATCCG | 8.64 upbm affinity estimate (log intensity, higher = more binding, comparable within an allelic series) | 8.73 upbm affinity estimate (log intensity, higher = more binding, comparable within an allelic series) | 8.71 upbm affinity estimate (log intensity, higher = more binding, comparable within an allelic series) |  |  | 
GCAGCCCC | 8.47 upbm affinity estimate (log intensity, higher = more binding, comparable within an allelic series) | 8.43 upbm affinity estimate (log intensity, higher = more binding, comparable within an allelic series) | 8.5 upbm affinity estimate (log intensity, higher = more binding, comparable within an allelic series) | 10.7 upbm affinity estimate (log intensity, higher = more binding, comparable within an allelic series) | 10.7 upbm affinity estimate (log intensity, higher = more binding, comparable within an allelic series) | 
AGGGCGTG | 8.57 upbm affinity estimate (log intensity, higher = more binding, comparable within an allelic series) | 8.4 upbm affinity estimate (log intensity, higher = more binding, comparable within an allelic series) | 8.53 upbm affinity estimate (log intensity, higher = more binding, comparable within an allelic series) |  |  | 
ATTAACAA | 9.96 upbm affinity estimate (log intensity, higher = more binding, comparable within an allelic series) |  |  |  |  | 8.57 upbm affinity estimate (log intensity, higher = more binding, comparable within an allelic series)
CACGCCTC | 8.36 upbm affinity estimate (log intensity, higher = more binding, comparable within an allelic series) | 8.42 upbm affinity estimate (log intensity, higher = more binding, comparable within an allelic series) | 8.39 upbm affinity estimate (log intensity, higher = more binding, comparable within an allelic series) |  |  | 
GACATAAA | 9.74 upbm affinity estimate (log intensity, higher = more binding, comparable within an allelic series) | 11.7 upbm affinity estimate (log intensity, higher = more binding, comparable within an allelic series) | 11.3 upbm affinity estimate (log intensity, higher = more binding, comparable within an allelic series) |  |  | 
AGGAACCC | 8.41 upbm affinity estimate (log intensity, higher = more binding, comparable within an allelic series) | 8.22 upbm affinity estimate (log intensity, higher = more binding, comparable within an allelic series) | 8.24 upbm affinity estimate (log intensity, higher = more binding, comparable within an allelic series) |  |  | 
AGGTCTGG | 8.53 upbm affinity estimate (log intensity, higher = more binding, comparable within an allelic series) | 8.57 upbm affinity estimate (log intensity, higher = more binding, comparable within an allelic series) | 8.64 upbm affinity estimate (log intensity, higher = more binding, comparable within an allelic series) |  |  | 
ATAAATGA | 9.72 upbm affinity estimate (log intensity, higher = more binding, comparable within an allelic series) | 11 upbm affinity estimate (log intensity, higher = more binding, comparable within an allelic series) | 10.8 upbm affinity estimate (log intensity, higher = more binding, comparable within an allelic series) |  |  | 
GTGGCGGA | 8.44 upbm affinity estimate (log intensity, higher = more binding, comparable within an allelic series) | 8.58 upbm affinity estimate (log intensity, higher = more binding, comparable within an allelic series) | 8.61 upbm affinity estimate (log intensity, higher = more binding, comparable within an allelic series) |  |  | 
GCCGGGCC | 8.36 upbm affinity estimate (log intensity, higher = more binding, comparable within an allelic series) | 8.42 upbm affinity estimate (log intensity, higher = more binding, comparable within an allelic series) | 8.41 upbm affinity estimate (log intensity, higher = more binding, comparable within an allelic series) |  |  | 
CCCCGGAC | 8.48 upbm affinity estimate (log intensity, higher = more binding, comparable within an allelic series) | 8.48 upbm affinity estimate (log intensity, higher = more binding, comparable within an allelic series) | 8.49 upbm affinity estimate (log intensity, higher = more binding, comparable within an allelic series) |  |  | 
CCTTCGCG | 8.71 upbm affinity estimate (log intensity, higher = more binding, comparable within an allelic series) | 8.45 upbm affinity estimate (log intensity, higher = more binding, comparable within an allelic series) | 8.78 upbm affinity estimate (log intensity, higher = more binding, comparable within an allelic series) |  |  | 
GGACCTAC | 8.72 upbm affinity estimate (log intensity, higher = more binding, comparable within an allelic series) | 8.47 upbm affinity estimate (log intensity, higher = more binding, comparable within an allelic series) | 8.62 upbm affinity estimate (log intensity, higher = more binding, comparable within an allelic series) |  |  | 
